Common to all, as to conditions: modulator concentration 10 µM
Assay [1] has as its system RAW-Dual (murine macrophage reporter line). In words: NF-kB reporter (SEAP) activity fold change vs agonist alone; higher = enhanced NF-kB activity. Put shortly: (§1)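 In 384-well plates holding 50 000 RAW-Dual murine macrophage reporter cells per well, compound at 10 μM final was pre-incubated for 1 hour at 37 °C, after which a PRR agonist was added overnight. Supernatant SEAP read with QUANTI-Blue at 620 nm absorbance reported NF-κB, and Lucia luciferase read with QUANTI-Luc luminescence reported IRF. Fold change values come from dividing each reporter signal by the mean of agonist-only control wells on the same plate, averaged over replicate plates with propagated errors.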

The test system is the same in assay [2]. In words: IRF reporter (Lucia luciferase) activity fold change vs agonist alone; higher = enhanced IRF activity. Put shortly: as §1
The test system is the same in assay [3]. In words: viability score (confluency relative to resting cells, overnight) (fraction); higher = more viable, active = viable (0.7 or more). The essentials: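 RAW-Dual macrophages in 384-well plates were incubated overnight with compound, final concentration 10 μM. Confluency images from IncuCyte were processed in IncuCyte software into two masks covering all imaged wells. The viability score is each well's confluency relative to resting cells, and a compound met the cutoff when both masks exceeded 70% of resting cells.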

Setting [4] is: agonist: CpG ODN 1826 0.5 ug/mL.

The structures appear in SMILES notation. ± gives the standard deviation.

`CCS(=O)(=O)N1CCC2(CC1)NC(=O)N(CCOc1ccccc1)C2=O`: the results for the NF-kB reporter in assay [1] (setting [4]), in assay [1] (agonist: LPS 0.1 ug/mL) and in assay [1] (agonist: MPLA […]) were 0.871 ± 0.041, 1.05 ± 0.11 and 1.09 ± 0.078, respectively. The IRF reporter in assay [2] (agonist: 3'3'-cGAMP 10 ug/mL) turned out to be 0.996 ± 0.047; in assay [2] (agonist: LPS 0.1 ug/mL), 1.43 ± 0.25; in assay [2] (agonist: MPLA […]), 1.58 ± 0.61. Moreover, in assay [3], the viability score was 0.989 (active).
In the case of `CC(=O)Nc1nnc(S(N)(=O)=O)s1`, the NF-kB reporter in assay [1] (setting [4]) was determined as 1.57 ± 0.56; in assay [1] (agonist: LPS 0.1 ug/mL), 1.08 ± 0.18; in assay [1] (agonist: MPLA […]) it was 1.07 ± 0.11. Further, the IRF reporter in assay [2] (agonist: 3'3'-cGAMP 10 ug/mL) came out at 0.941 ± 0.029; in assay [2] (agonist: LPS 0.1 ug/mL) it was 1.28 ± 0.32; in assay [2] (agonist: MPLA […]), 0.921 ± 0.095. Moreover, the viability score in assay [3] is 0.998 (active).
Turning to `c1ccc(CN2CCN(c3cc(-c4cccnc4)n[nH]3)CC2)cc1`, the NF-kB reporter came to 0.805 ± 0.043 in assay [1] (setting [4]), 1.06 ± 0.096 in assay [1] (agonist: LPS 0.1 ug/mL) and 1.21 ± 0.092 in assay [1] (agonist: MPLA […]). Also, the IRF reporter in assay [2] (agonist: 3'3'-cGAMP 10 ug/mL) worked out at 1.09 ± 0.051; in assay [2] (agonist: LPS 0.1 ug/mL), 1.37 ± 0.31; in assay [2] (agonist: MPLA […]) it was 1.56 ± 0.59. In assay [3], the viability score was 0.98 (active).
Take `COc1ccc(CNS(=O)(=O)c2ccc3ccccc3c2)cc1`: the results for the NF-kB reporter in assay [1] (setting [4]), in assay [1] (agonist: LPS 0.1 ug/mL) and in assay [1] (agonist: MPLA […]) were 0.795 ± 0.074, 0.899 ± 0.079 and 1.13 ± 0.11, respectively. Also, the IRF reporter amounted to 0.974 ± 0.052 in assay [2] (agonist: 3'3'-cGAMP 10 ug/mL), 1.49 ± 0.11 in assay [2] (agonist: LPS 0.1 ug/mL) and 1.7 ± 0.17 in assay [2] (agonist: MPLA […]). Besides, the viability score in assay [3] was 0.972 (active).
Turning to `CNC(=O)c1ccc(Nc2ncc(C(F)(F)F)c(NCc3nccnc3N(C)S(C)(=O)=O)n2)cc1`, the NF-kB reporter in assay [1] (setting [4]) worked out at 1.25 ± 0.37; in assay [1] (agonist: LPS 0.1 ug/mL), 0.169 ± 0.013; in assay [1] (agonist: MPLA […]), 2.19 ± 0.34. Besides, the IRF reporter in assay [2] (agonist: 3'3'-cGAMP 10 ug/mL) was 0.0196 ± 0.0024; in assay [2] (agonist: LPS 0.1 ug/mL), 0.0319 ± 0.0037; in assay [2] (agonist: MPLA […]), 0.0361 ± 0.006. The viability score in assay [3] was 0.749 (active).
Take `Cc1cccc(C(=O)N2N=C(C3CCCCC3)CC2(O)C(F)(F)F)c1O` (stereo unspecified): the NF-kB reporter came out at 0.735 ± 0.057 in assay [1] (setting [4]), 0.839 ± 0.064 in assay [1] (agonist: LPS 0.1 ug/mL) and 0.955 ± 0.089 in assay [1] (agonist: MPLA […]). For the same molecule, the figures for the IRF reporter in assay [2] (agonist: 3'3'-cGAMP 10 ug/mL), in assay [2] (agonist: LPS 0.1 ug/mL) and in assay [2] (agonist: MPLA […]) were 0.939 ± 0.046, 1.4 ± 0.093 and 1.52 ± 0.14, respectively. Besides, the viability score in assay [3] is 1.01 (active).
As for `Cl.Nc1ccn([C@@H]2O[C@H](CO)[C@@H](O)C2(F)F)c(=O)n1`, the NF-kB reporter in assay [1] (setting [4]) was found to be 1.3 ± 0.31; in assay [1] (agonist: LPS 0.1 ug/mL), 0.921 ± 0.05; in assay [1] (agonist: MPLA […]), 1.29 ± 0.087. Further, the IRF reporter in assay [2] (agonist: 3'3'-cGAMP 10 ug/mL) came to 1.25 ± 0.063; in assay [2] (agonist: LPS 0.1 ug/mL), 1.51 ± 0.17; in assay [2] (agonist: MPLA […]), 1.32 ± 0.21. For the same molecule, the viability score in assay [3] is 0.173 (inactive).
For the molecule `Nc1ccn(C2OC(CO)C(O)C2O)c(=O)n1` (stereo unspecified), the NF-kB reporter in assay [1] (setting [4]) came to 1 ± 0.082; in assay [1] (agonist: LPS 0.1 ug/mL), 0.875 ± 0.092; in assay [1] (agonist: MPLA […]), 1.49 ± 0.44. Also, the IRF reporter in assay [2] (agonist: 3'3'-cGAMP 10 ug/mL) came to 0.96 ± 0.052; in assay [2] (agonist: LPS 0.1 ug/mL), 1.25 ± 0.2; in assay [2] (agonist: MPLA […]) it was 1.26 ± 0.27. Also, in assay [3], the viability score is 1.03 (active).
For the molecule `CCOC(=O)C1CCCN(S(=O)(=O)c2ccc(F)cc2)C1` (stereo unspecified), the NF-kB reporter in assay [1] (setting [4]) came to 1.07 ± 0.12; in assay [1] (agonist: LPS 0.1 ug/mL) it was 1.1 ± 0.11; in assay [1] (agonist: MPLA […]) it was 0.97 ± 0.059. For the same molecule, the values for the IRF reporter in assay [2] (agonist: 3'3'-cGAMP 10 ug/mL), in assay [2] (agonist: LPS 0.1 ug/mL) and in assay [2] (agonist: MPLA […]) were 0.964 ± 0.06, 1.3 ± 0.18 and 1.02 ± 0.3, respectively. The viability score in assay [3] is 0.983 (active).
Turning to `CCOc1ccc(S(=O)(=O)NC(C)(C)C)cc1C`, the NF-kB reporter was 0.972 ± 0.081 in assay [1] (setting [4]), 0.852 ± 0.072 in assay [1] (agonist: LPS 0.1 ug/mL) and 1.13 ± 0.12 in assay [1] (agonist: MPLA […]). The IRF reporter stood at 0.971 ± 0.044 in assay [2] (agonist: 3'3'-cGAMP 10 ug/mL), 1.38 ± 0.082 in assay [2] (agonist: LPS 0.1 ug/mL) and 1.53 ± 0.14 in assay [2] (agonist: MPLA […]). Also, in assay [3], the viability score was 0.868 (active).
For the molecule `CNC(=O)c1cc(Oc2ccc(NC(=O)Nc3ccc(Cl)c(C(F)(F)F)c3)cc2)ccn1.Cc1ccc(S(=O)(=O)O)cc1`, the values for the NF-kB reporter in assay [1] (setting [4]), in assay [1] (agonist: LPS 0.1 ug/mL) and in assay [1] (agonist: MPLA […]) were 0.448 ± 0.038, 0.8 ± 0.048 and 0.791 ± 0.072, respectively. Further, the IRF reporter in assay [2] (agonist: 3'3'-cGAMP 10 ug/mL) was 0.246 ± 0.019; in assay [2] (agonist: LPS 0.1 ug/mL) it was 0.575 ± 0.047; in assay [2] (agonist: MPLA […]), 0.513 ± 0.069. Besides, in assay [3], the viability score was 1.01 (active).
For `COCC(=O)Nc1c(C(=O)Nc2ccc(OC(F)(F)F)cc2)oc2ccccc12`, the NF-kB reporter in assay [1] (setting [4]) was determined as 1.26 ± 0.1; in assay [1] (agonist: LPS 0.1 ug/mL), 1.24 ± 0.098; in assay [1] (agonist: MPLA […]), 1.22 ± 0.11. The IRF reporter in assay [2] (agonist: 3'3'-cGAMP 10 ug/mL) worked out at 1.58 ± 0.085; in assay [2] (agonist: LPS 0.1 ug/mL) it was 1.84 ± 0.17; in assay [2] (agonist: MPLA […]), 1.85 ± 0.38. Moreover, the viability score in assay [3] is 0.922 (active).
Regarding `Cc1cc(C)nc(SCCCCSc2nc(C)cc(C)n2)n1`, the NF-kB reporter in assay [1] (setting [4]) came to 1.03 ± 0.062; in assay [1] (agonist: LPS 0.1 ug/mL) it was 0.975 ± 0.14; in assay [1] (agonist: MPLA […]) it was 0.944 ± 0.025. The values for the IRF reporter in assay [2] (agonist: 3'3'-cGAMP 10 ug/mL), in assay [2] (agonist: LPS 0.1 ug/mL) and in assay [2] (agonist: MPLA […]) were 1.13 ± 0.14, 0.979 ± 0.11 and 0.909 ± 0.21, respectively. The viability score in assay [3] is 0.996 (active).

These data come from the supplement of paper PMC10646978.
